Assay results: PMC7862700, “An all-to-all approach to the identification of sequence-specific readers for epigenetic DNA modifications on cytosine”

How the values were obtained:
Assay in all cases: DAPPL (digital affinity profiling via proximity ligation, sequencing); 10 mM Tris-HCl pH 7.5, 50 mM NaCl, 1 mM DTT, 4% glycerol, room temperature, 30 min; GST-TFs on glutathione beads, 16-mer random dsDNA library, 0.1% formaldehyde crosslink after washing; high values mean tight binding
Settings in all cases: protein: recombinant; tags: N-terminal GST; dsDNA, one strand shown
ELK1 = biological target: T1, ELK1 (Homo sapiens, UniProt P19419 1-428)
T1 sequence: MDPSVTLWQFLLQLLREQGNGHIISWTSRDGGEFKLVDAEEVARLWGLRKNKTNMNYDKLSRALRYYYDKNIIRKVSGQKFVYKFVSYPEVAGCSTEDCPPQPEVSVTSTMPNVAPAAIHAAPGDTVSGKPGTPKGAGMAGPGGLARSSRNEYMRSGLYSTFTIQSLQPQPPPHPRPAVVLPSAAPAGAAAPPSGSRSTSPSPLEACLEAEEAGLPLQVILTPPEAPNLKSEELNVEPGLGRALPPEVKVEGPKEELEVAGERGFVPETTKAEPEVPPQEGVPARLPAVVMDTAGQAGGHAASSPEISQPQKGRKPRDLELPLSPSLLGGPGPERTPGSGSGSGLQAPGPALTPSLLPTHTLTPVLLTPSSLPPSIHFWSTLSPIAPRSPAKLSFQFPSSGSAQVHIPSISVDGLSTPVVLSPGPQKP
Procedure, shortened: (§1)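 A tag-only sample was pooled with DNA-barcoded human transcription factors that had been expressed in yeast as GST fusions and captured on glutathione beads. The pools were incubated for 30 min at room temperature with 200 nmole of a random double-stranded 16-mer DNA library in Tris/NaCl/DTT/glycerol buffer, then washed, crosslinked with 0.1% formaldehyde, proximity-ligated (BsaI/T4 ligase, 1 h, 37 °C), PCR-amplified and sequenced on an Illumina NextSeq500. Binding signal is each hexamer's read frequency for a factor divided by its frequency for the tag-only sample.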

GABPA = biological target: T2, GABPA (Homo sapiens, UniProt Q06546 1-454)
T2 sequence: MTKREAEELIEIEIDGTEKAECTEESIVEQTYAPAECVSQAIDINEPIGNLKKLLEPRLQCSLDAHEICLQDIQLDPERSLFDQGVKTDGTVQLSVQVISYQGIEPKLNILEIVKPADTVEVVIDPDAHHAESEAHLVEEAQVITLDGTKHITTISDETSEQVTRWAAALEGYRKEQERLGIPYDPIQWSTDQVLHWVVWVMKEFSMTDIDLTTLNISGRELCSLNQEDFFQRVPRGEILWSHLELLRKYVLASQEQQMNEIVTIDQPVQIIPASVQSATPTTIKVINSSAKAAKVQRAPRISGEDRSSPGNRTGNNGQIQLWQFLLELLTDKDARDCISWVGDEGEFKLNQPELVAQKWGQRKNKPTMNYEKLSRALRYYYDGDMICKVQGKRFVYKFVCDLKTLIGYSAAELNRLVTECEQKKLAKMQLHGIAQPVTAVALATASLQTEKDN
Procedure, shortened: as §1

ERG = biological target: T3, ERG (Homo sapiens, UniProt P11308 1-479)
T3 sequence: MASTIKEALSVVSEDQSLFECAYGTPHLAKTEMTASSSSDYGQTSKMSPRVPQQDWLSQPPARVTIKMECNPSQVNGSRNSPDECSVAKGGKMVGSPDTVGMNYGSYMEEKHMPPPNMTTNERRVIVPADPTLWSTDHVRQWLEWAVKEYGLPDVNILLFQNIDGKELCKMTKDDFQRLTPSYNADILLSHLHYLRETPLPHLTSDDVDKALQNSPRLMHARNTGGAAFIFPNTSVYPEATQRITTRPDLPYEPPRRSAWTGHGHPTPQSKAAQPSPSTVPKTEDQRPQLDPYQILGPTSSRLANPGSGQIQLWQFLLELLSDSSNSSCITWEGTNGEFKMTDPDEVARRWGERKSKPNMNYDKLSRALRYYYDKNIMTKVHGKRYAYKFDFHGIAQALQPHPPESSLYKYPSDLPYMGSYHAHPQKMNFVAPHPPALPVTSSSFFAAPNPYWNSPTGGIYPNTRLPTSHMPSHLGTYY
Procedure, shortened: as §1

ELF1 = ELF1 (Homo sapiens, UniProt P32519 1-619)
Procedure, shortened: as §1

EHF = biological target: T4, EHF (Homo sapiens, UniProt Q9NZC4 1-300)
T4 sequence: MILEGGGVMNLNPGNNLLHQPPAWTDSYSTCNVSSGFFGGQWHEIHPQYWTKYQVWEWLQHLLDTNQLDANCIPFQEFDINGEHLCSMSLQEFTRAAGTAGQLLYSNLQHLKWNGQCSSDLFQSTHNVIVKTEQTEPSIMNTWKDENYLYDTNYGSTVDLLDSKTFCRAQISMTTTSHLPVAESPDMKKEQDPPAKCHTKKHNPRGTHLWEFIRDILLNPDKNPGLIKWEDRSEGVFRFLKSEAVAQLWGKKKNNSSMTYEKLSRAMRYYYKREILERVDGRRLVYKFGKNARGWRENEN
Procedure, shortened: as §1

SPIB = SPIB (Homo sapiens, UniProt Q01892 1-262)
Procedure, shortened: as §1

FEV = biological target: T5, FEV (Homo sapiens, UniProt Q99581 1-238)
T5 sequence: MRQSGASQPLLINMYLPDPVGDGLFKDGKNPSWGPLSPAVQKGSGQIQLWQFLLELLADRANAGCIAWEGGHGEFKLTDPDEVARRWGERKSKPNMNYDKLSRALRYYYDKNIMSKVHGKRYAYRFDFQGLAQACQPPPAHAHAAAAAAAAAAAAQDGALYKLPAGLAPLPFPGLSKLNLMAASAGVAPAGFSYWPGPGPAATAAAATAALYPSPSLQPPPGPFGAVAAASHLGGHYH
Procedure, shortened: as §1

ETV5 = ETV5 (Homo sapiens, UniProt P41161 1-510)
Procedure, shortened: as §1

ELF4 = ELF4 (Homo sapiens, UniProt Q99607 1-663)
Procedure, shortened: as §1

ELK4 = biological target: T6, ELK4 (Homo sapiens, UniProt P28324-2 1-405)
T6 sequence: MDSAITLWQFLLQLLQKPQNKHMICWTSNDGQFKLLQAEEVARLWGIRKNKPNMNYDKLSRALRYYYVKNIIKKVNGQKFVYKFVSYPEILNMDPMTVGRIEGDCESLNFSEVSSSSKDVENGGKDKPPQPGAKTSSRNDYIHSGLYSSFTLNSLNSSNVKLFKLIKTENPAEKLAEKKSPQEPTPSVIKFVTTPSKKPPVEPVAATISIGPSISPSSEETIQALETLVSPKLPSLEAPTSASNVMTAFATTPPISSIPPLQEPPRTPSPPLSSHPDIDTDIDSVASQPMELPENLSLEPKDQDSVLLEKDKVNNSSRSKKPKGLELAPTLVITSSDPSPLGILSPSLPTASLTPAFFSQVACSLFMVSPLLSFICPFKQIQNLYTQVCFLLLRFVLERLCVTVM
Procedure, shortened: as §1

ETV2 = biological target: T7, ETV2 (Homo sapiens, UniProt O00321 1-342)
T7 sequence: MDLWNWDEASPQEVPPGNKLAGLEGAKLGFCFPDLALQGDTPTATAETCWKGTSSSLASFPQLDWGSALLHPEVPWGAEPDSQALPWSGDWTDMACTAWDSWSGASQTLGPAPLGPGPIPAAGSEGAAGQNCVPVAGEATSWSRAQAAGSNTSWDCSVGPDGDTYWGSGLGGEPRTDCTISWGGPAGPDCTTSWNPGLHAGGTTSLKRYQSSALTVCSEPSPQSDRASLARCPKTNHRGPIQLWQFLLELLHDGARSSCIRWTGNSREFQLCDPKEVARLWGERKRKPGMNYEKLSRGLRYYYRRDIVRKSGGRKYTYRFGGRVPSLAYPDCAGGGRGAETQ
Procedure, shortened: as §1

ELF3 = biological target: T8, ELF3 (Homo sapiens, UniProt P78545 1-371)
T8 sequence: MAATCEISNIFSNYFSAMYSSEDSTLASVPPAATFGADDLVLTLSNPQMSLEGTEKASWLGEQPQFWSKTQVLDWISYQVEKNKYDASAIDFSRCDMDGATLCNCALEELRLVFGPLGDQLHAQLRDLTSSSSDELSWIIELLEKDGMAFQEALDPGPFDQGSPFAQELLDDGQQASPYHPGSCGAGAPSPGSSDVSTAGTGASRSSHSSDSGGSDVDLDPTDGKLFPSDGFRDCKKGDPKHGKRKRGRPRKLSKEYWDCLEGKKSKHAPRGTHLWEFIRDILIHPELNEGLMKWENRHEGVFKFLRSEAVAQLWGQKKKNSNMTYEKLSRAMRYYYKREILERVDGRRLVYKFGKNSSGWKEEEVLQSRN
Procedure, shortened: as §1

ETV1 = ETV1 (Homo sapiens, UniProt P50549 1-477)
Procedure, shortened: as §1

ERF = biological target: T9, ERF (Homo sapiens, UniProt P50548 1-548)
T9 sequence: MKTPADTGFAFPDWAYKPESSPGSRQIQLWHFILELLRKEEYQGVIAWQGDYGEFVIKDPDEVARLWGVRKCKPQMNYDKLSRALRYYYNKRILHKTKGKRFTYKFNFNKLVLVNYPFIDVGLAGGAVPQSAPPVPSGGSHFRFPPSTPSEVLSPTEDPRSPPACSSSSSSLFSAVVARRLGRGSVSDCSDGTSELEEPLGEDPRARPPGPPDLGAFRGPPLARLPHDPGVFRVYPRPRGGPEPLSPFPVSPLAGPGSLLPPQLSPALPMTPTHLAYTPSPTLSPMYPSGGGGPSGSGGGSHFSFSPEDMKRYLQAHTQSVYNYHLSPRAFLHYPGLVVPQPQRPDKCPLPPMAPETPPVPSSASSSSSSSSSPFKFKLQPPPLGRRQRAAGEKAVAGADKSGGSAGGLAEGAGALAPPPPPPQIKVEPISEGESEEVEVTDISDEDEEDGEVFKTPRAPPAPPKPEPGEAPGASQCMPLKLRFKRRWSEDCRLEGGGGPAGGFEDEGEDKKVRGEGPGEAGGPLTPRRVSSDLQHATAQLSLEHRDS
Procedure, shortened: as §1

ETV3L = biological target: T10, ETV3L (Homo sapiens, UniProt Q6ZN32 1-361)
T10 sequence: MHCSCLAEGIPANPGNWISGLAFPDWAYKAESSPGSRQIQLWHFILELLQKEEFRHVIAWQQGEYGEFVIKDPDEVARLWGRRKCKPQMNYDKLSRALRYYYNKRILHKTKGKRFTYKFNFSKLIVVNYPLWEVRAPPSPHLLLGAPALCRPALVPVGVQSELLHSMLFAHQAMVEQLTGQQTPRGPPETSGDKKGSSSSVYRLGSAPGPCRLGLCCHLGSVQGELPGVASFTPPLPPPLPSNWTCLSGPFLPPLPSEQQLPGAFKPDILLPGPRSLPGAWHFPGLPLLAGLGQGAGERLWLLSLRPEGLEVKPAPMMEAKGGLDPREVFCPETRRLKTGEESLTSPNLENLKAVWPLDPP
Procedure, shortened: as §1

ETS2 = biological target: T11, ETS2 (Homo sapiens, UniProt P15036 1-469)
T11 sequence: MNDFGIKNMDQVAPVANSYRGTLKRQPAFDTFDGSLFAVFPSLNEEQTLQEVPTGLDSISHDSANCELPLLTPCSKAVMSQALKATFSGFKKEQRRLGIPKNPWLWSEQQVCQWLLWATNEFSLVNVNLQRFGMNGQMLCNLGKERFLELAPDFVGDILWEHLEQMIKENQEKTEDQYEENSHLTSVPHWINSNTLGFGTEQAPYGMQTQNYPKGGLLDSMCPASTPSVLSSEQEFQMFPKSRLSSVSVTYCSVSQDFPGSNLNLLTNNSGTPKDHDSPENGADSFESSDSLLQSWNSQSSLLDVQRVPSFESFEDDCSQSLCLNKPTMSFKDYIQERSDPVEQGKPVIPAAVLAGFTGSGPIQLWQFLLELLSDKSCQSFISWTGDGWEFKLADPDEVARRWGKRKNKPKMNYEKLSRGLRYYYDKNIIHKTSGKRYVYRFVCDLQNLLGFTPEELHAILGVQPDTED
Procedure, shortened: as §1

ETV7 = biological target: T12, ETV7 (Homo sapiens, UniProt Q9Y603 1-341)
T12 sequence: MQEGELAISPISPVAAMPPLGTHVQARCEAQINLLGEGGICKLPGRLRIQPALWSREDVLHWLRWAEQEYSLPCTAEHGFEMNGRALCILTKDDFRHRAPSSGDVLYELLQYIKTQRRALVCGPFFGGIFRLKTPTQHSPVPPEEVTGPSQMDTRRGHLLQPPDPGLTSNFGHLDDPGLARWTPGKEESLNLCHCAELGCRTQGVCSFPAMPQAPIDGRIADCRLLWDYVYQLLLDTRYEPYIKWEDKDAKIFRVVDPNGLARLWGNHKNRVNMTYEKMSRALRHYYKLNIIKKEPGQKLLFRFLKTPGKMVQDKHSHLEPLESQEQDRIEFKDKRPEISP
Procedure, shortened: as §1

ETV3 = biological target: T13, ETV3 (Homo sapiens, UniProt P41162-2 1-143)
T13 sequence: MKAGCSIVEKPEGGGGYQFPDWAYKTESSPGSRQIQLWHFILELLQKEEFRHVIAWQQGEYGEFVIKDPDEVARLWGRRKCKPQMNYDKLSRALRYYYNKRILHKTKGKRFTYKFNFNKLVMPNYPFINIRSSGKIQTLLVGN
Procedure, shortened: as §1

ETV6 = ETV6 (Homo sapiens, UniProt P41212 1-452)
Procedure, shortened: as §1

SPIB, sequence (Q01892 whole entry): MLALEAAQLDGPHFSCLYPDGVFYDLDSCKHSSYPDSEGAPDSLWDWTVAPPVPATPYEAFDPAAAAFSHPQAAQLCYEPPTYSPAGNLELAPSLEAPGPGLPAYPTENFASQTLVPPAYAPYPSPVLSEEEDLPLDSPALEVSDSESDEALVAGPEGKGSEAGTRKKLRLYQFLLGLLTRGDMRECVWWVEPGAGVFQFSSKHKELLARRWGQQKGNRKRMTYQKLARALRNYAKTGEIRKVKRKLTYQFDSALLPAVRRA
ELF1, sequence (P32519 whole entry): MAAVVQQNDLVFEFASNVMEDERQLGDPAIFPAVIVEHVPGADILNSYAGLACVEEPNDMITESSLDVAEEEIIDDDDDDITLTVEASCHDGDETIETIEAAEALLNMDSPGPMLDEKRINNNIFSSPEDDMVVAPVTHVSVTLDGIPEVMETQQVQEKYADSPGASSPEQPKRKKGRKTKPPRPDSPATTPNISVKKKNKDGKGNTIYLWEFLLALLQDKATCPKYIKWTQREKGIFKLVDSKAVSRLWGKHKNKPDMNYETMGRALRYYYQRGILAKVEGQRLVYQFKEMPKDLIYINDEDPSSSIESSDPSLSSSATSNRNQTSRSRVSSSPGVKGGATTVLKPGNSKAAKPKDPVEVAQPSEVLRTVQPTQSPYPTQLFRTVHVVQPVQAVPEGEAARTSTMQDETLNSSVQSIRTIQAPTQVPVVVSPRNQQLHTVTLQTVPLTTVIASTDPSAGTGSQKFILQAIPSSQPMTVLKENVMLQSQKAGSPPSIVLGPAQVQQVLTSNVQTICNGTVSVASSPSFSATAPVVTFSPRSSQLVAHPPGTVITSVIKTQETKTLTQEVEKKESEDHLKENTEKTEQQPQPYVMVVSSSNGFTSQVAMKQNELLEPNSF
ETV1, sequence (P50549 whole entry): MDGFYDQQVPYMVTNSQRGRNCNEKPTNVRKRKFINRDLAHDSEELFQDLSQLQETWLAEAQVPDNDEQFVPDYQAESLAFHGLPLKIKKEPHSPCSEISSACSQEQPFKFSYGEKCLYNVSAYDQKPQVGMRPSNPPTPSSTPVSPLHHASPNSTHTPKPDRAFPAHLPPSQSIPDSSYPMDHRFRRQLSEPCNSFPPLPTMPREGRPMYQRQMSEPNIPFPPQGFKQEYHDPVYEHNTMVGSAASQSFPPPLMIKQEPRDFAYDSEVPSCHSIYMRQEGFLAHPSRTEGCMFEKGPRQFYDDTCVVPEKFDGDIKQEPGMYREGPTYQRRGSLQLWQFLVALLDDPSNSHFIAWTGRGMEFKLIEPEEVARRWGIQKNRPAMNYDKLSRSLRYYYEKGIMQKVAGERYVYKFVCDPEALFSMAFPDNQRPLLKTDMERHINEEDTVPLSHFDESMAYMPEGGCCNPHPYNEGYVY
ELF4, sequence (Q99607 whole entry): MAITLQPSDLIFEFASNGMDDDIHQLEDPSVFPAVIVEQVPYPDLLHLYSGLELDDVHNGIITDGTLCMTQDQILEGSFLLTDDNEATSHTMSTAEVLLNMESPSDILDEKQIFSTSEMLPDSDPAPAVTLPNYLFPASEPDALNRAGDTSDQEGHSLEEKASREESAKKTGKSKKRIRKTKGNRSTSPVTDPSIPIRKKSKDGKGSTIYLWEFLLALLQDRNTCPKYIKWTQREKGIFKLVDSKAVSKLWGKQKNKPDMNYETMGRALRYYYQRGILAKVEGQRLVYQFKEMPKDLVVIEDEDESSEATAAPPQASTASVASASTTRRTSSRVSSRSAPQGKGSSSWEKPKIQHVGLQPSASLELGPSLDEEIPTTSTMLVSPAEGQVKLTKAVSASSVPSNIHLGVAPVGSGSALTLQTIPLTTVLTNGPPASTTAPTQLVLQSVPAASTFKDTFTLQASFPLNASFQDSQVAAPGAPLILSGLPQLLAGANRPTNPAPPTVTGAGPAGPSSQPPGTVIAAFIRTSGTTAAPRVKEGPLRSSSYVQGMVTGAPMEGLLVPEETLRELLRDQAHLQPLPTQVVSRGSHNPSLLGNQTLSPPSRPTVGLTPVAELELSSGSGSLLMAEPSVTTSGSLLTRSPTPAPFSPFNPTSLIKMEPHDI
ETV5, sequence (P41161 whole entry): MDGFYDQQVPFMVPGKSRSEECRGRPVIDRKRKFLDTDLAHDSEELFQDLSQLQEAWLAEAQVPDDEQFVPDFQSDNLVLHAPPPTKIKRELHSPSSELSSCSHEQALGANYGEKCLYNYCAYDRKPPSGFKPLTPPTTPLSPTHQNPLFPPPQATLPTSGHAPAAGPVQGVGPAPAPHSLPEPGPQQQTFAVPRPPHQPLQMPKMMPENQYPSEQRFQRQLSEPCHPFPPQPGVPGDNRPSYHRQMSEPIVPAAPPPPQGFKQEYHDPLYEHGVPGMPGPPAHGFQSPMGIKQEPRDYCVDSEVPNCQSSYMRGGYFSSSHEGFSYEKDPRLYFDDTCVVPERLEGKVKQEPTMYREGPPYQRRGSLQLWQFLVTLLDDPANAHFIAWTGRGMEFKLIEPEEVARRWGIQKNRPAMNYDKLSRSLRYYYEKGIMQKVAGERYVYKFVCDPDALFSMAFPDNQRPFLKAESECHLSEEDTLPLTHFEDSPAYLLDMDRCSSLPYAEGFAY
ETV6, sequence (P41212 whole entry): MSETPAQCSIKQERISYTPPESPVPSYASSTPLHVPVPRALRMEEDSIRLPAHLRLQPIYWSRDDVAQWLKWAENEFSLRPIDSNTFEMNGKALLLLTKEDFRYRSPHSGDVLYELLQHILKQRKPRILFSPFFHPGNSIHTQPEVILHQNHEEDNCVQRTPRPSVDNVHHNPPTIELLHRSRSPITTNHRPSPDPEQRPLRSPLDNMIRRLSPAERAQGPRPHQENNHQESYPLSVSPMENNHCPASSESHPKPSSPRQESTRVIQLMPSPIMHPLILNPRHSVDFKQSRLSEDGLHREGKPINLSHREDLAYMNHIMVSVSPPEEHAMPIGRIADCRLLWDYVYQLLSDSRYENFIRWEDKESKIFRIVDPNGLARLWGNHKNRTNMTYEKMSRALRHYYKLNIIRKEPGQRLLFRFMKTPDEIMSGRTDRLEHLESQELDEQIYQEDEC

CATCAT was tested, and the binding signal (ELK1) was 1.06 fold enrichment (6-mer frequency, TF over GST control), the binding signal (GABPA) was 1.09 fold enrichment (6-mer frequency, TF over GST control) and the binding signal (ERG) was 1.08 fold enrichment (6-mer frequency, TF over GST control). The binding signal (ELF1) was 1.15 fold enrichment (6-mer frequency, TF over GST control), the binding signal (EHF) was 1.07 fold enrichment (6-mer frequency, TF over GST control) and the binding signal (SPIB) was 1.09 fold enrichment (6-mer frequency, TF over GST control). For the same sequence, the binding signal (FEV) was 1.09 fold enrichment (6-mer frequency, TF over GST control), the binding signal (ETV5) was 1.09 fold enrichment (6-mer frequency, TF over GST control) and the binding signal (ELF4) was 1.07 fold enrichment (6-mer frequency, TF over GST control). The binding signal (ELK4) was 1.11 fold enrichment (6-mer frequency, TF over GST control), the binding signal (ETV2) was 1.22 fold enrichment (6-mer frequency, TF over GST control) and the binding signal (ELF3) was 1.1 fold enrichment (6-mer frequency, TF over GST control). The binding signal (ETV1) was 1.07 fold enrichment (6-mer frequency, TF over GST control), the binding signal (ERF) was 1.1 fold enrichment (6-mer frequency, TF over GST control) and the binding signal (ETV3L) was 1.07 fold enrichment (6-mer frequency, TF over GST control). The binding signal (ETS2) was 1.08 fold enrichment (6-mer frequency, TF over GST control), the binding signal (ETV7) was 1.05 fold enrichment (6-mer frequency, TF over GST control) and the binding signal (ETV3) was 1.08 fold enrichment (6-mer frequency, TF over GST control). The binding signal (ETV6) was 1.05 fold enrichment (6-mer frequency, TF over GST control).
